{
  "source": "the supplement of paper PMC11732987",
  "about": "“Enantioselective OTUD7B fragment discovery through chemoproteomics screening and high-throughput optimisation” (Communications Chemistry, 2025)",
  "test_in_all_cases": "log2 ratio of Biotin-Ahx-Ub-VS probe labelling (fragment/DMSO); higher = less target engagement (more negative = stronger competition), active = hit call of the paper (q ≤ 0.05, log2 ratio ≤ -1)",
  "conditions_in_all_cases": "compound concentration: 200 uM; treatment time: 3 h",
  "key": {"OTUD6B": {"molecular_target": "T1, OTUD6B (UniProt Q8N6M0)", "T1 sequence (whole entry)": "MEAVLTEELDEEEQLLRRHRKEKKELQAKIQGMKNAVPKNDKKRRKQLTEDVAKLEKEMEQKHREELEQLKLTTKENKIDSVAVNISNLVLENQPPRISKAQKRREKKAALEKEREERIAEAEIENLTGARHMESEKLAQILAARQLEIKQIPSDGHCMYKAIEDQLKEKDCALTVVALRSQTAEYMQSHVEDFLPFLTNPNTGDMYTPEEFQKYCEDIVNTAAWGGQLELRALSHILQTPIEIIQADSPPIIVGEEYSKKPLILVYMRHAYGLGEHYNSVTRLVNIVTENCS", "in_short": "(§1)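 Global-median-normalised Spectronaut label-free quantities were compared by unpaired t-test, and values are average log2 ratios of fragment over vehicle. Only proteins with ≥2 unique peptides were used. HEK293T lysate (495 µg per sample) was treated in triplicate with fragment at 200 µM or vehicle for 3 h and then with Biotin-Ahx-Ub-VS at 0.5 µM final for 1 h. Labelled DUBs were then NeutrAvidin-enriched, digested with LysC and trypsin, and run by diaPASEF LC-MS/MS.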"}, "OTUD7B": {"molecular_target": "T2, OTUD7B (UniProt Q6GQQ9)", "T2 sequence (whole entry)": "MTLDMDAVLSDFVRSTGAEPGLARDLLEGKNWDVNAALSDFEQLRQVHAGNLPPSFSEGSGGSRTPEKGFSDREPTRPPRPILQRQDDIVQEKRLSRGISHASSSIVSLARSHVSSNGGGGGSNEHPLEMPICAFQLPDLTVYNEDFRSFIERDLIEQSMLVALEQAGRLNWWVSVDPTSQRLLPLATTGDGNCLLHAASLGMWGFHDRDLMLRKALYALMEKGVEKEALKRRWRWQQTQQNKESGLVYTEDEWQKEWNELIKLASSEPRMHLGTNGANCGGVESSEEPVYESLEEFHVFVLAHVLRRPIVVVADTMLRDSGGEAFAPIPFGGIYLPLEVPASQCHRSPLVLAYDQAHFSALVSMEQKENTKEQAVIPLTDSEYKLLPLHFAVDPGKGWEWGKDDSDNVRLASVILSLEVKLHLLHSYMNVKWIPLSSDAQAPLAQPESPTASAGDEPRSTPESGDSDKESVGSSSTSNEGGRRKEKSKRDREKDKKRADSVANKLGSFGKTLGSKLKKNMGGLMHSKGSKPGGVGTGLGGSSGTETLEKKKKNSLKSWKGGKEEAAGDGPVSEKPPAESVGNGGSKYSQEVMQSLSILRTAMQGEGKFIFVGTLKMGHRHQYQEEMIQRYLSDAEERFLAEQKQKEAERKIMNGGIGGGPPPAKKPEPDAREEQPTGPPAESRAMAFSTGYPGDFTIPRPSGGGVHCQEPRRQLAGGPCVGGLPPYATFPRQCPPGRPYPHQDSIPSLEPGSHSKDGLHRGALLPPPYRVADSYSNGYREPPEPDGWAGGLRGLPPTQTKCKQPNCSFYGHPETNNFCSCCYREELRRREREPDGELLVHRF", "in_short": "as §1"}, "PRPF8": {"molecular_target": "PRPF8 (UniProt Q6P2Q9)", "in_short": "as §1"}, "PSMD7": {"molecular_target": "T3, PSMD7 (UniProt P51665)", "T3 sequence (whole entry)": "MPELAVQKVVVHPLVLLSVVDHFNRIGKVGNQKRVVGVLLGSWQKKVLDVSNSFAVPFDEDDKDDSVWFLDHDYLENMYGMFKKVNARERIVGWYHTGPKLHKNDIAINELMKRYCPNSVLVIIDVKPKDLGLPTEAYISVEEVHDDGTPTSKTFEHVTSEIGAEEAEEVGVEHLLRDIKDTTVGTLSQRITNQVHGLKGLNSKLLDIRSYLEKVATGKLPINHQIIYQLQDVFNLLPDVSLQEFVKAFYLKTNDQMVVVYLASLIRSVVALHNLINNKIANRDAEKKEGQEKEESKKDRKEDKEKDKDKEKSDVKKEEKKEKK", "in_short": "as §1"}, "UCHL1": {"molecular_target": "UCHL1 (UniProt P09936)", "sequence (P09936 whole entry, looked up)": "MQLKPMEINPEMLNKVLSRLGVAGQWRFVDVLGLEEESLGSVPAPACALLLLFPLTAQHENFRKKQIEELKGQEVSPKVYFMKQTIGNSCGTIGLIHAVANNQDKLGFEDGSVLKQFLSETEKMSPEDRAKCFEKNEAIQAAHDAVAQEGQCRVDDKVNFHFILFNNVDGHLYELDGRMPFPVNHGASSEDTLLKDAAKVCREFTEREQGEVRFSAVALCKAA", "in_short": "as §1"}, "UCHL3": {"molecular_target": "T4, UCHL3 (UniProt P15374)", "T4 sequence (whole entry)": "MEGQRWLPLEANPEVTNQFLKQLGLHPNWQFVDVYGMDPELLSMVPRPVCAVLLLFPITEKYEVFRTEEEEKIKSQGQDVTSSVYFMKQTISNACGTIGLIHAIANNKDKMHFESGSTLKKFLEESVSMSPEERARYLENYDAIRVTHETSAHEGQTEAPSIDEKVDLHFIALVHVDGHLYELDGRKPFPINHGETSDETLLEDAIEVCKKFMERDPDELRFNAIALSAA", "in_short": "as §1"}, "UCHL5": {"molecular_target": "T5, UCHL5 (UniProt Q9Y5K5)", "T5 sequence (whole entry)": "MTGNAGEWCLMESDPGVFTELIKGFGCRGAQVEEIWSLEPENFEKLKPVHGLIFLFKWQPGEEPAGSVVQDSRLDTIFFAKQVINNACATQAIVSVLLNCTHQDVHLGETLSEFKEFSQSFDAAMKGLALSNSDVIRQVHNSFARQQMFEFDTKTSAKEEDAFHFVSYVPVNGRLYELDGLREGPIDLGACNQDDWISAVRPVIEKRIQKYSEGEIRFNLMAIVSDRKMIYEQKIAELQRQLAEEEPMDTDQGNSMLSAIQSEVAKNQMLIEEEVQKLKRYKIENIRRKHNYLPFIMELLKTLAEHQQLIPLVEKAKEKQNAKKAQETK", "in_short": "as §1"}, "USP10": {"molecular_target": "USP10 (UniProt Q14694)", "sequence (Q14694 whole entry)": "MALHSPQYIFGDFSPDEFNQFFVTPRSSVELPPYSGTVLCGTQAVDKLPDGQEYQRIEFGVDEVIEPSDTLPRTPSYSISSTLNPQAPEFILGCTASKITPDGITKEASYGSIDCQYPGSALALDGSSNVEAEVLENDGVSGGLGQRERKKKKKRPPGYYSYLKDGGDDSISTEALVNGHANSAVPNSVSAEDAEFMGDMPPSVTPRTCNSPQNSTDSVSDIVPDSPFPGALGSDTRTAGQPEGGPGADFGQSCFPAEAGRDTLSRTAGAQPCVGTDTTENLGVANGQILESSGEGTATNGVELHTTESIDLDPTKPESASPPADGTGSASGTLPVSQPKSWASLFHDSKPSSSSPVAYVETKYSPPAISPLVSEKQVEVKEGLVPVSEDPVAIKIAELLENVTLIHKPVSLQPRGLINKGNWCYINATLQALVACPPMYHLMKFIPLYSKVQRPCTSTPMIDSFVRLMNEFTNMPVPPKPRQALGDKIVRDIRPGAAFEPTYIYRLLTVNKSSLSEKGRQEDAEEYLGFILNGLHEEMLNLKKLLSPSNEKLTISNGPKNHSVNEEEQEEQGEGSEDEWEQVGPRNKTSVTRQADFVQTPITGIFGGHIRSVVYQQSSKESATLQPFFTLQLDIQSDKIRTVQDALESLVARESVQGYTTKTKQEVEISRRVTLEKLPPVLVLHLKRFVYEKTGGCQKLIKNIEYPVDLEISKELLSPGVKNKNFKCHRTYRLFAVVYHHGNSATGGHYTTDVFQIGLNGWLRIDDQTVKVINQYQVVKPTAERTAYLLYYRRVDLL", "in_short": "as §1"}, "USP15": {"molecular_target": "T6, USP15 (UniProt Q9Y4E8)", "T6 sequence (whole entry)": "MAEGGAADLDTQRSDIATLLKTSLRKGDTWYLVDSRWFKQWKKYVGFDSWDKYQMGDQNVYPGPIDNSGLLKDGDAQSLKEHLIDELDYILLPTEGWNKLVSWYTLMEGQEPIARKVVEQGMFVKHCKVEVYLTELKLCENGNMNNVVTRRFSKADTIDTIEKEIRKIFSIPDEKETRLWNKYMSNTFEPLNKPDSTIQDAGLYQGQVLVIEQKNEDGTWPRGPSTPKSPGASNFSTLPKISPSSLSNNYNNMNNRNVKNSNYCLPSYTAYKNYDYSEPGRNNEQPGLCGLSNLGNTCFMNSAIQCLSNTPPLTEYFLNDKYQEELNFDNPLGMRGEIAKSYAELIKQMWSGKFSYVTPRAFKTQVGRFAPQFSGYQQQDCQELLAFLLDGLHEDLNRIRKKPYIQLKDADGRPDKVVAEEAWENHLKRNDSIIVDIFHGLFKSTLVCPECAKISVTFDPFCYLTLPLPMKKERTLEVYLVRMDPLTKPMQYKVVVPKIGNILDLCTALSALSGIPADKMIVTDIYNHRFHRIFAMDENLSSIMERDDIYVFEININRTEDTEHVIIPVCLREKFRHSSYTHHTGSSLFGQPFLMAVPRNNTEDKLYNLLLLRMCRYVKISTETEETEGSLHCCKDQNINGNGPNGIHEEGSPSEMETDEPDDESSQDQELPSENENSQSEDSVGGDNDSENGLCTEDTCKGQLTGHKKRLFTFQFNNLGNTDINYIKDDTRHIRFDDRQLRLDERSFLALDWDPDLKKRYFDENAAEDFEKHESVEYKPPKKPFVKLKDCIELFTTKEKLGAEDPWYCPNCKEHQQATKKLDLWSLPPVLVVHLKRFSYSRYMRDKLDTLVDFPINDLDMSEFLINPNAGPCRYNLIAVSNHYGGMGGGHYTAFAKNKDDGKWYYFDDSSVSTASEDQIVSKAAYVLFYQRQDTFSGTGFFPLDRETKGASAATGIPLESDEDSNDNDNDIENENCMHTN", "in_short": "as §1"}, "USP16": {"molecular_target": "USP16 (UniProt Q9Y5T5)", "sequence (Q9Y5T5 whole entry, looked up)": "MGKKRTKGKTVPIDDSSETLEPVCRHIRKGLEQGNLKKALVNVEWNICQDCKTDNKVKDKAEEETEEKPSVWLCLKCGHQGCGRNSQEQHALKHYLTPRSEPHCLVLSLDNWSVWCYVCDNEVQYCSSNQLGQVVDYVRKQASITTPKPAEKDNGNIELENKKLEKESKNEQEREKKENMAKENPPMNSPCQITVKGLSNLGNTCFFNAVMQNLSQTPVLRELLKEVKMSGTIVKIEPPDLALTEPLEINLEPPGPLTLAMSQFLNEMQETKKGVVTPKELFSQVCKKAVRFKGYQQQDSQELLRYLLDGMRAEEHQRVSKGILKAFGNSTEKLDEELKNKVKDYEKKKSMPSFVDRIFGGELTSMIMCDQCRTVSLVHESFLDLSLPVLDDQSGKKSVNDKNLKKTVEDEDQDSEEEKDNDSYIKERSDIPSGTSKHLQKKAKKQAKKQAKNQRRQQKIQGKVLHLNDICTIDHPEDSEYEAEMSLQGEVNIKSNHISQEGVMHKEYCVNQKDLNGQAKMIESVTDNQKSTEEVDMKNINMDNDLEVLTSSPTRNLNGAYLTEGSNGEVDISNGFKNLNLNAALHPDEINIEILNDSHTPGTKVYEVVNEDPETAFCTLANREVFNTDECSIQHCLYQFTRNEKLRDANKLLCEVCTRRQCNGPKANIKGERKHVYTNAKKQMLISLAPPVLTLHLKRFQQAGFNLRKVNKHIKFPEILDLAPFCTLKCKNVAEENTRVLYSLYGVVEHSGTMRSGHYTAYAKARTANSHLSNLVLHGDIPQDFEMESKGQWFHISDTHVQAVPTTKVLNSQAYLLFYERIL", "in_short": "as §1"}},
  "note": "Unmarked numbers belong to inactive results.",
  "data": [
    {"smiles": "Cc1ccccc1CN(C)C(=O)CCl", "values": [
      {"measurement": "log2 ratio of Biotin-Ahx-Ub-VS probe labelling", "setting": "OTUD6B", "value": -0.788},
      {"measurement": "log2 ratio of Biotin-Ahx-Ub-VS probe labelling", "setting": "OTUD7B", "value": -0.98},
      {"measurement": "log2 ratio of Biotin-Ahx-Ub-VS probe labelling", "setting": "PRPF8", "value": -0.0478},
      {"measurement": "log2 ratio of Biotin-Ahx-Ub-VS probe labelling", "setting": "PSMD7", "value": -0.18},
      {"measurement": "log2 ratio of Biotin-Ahx-Ub-VS probe labelling", "setting": "UCHL1", "value": "-1.98 (active)"},
      {"measurement": "log2 ratio of Biotin-Ahx-Ub-VS probe labelling", "setting": "UCHL3", "value": -0.483},
      {"measurement": "log2 ratio of Biotin-Ahx-Ub-VS probe labelling", "setting": "UCHL5", "value": "-1.01 (active)"},
      {"measurement": "log2 ratio of Biotin-Ahx-Ub-VS probe labelling", "setting": "USP10", "value": -0.154},
      {"measurement": "log2 ratio of Biotin-Ahx-Ub-VS probe labelling", "setting": "USP15", "value": -0.803},
      {"measurement": "log2 ratio of Biotin-Ahx-Ub-VS probe labelling", "setting": "USP16", "value": -0.62}
    ]}
  ]
}
